From article PMC5540273 (PLoS ONE, 2017)

How the values were obtained:
Conditions in all cases: concentration: 1 μM, replicates: in singlicate; n = 1
[1] = test system: T1, NIM1
T1 construct: gene MGC42105

[2] = test system: NLK
[3] = test system: T2, OSR1
T2 construct: gene OXSR1

[4] = test system: PAK1
[5] = test system: PAK2
[6] = test system: PAK3
[7] = test system: PAK4
[8] = test system: PAK6
[9] = test system: PAK7
[10] = test system: T3, PCTK1
T3 construct: gene CDK16

[11] = test system: T4, PCTK2
T4 construct: gene CDK17

[12] = test system: T5, PCTK3
T5 construct: gene CDK18

[13] = test system: PDGFRA
[14] = test system: PDGFRB
[15] = test system: PDPK1
[16] = test system: PFTAIRE2
[17] = test system: T6, PFTK1
T6 construct: gene CDK14

[18] = test system: PHKG1
[19] = test system: PHKG2
[20] = test system: PIK3C2B
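Also: KINOMEscan kinase panel screen.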

| SMILES | %Inh [1] | %Inh [2] | %Inh [3] | %Inh [4] | %Inh [5] | %Inh [6] | %Inh [7] | %Inh [8] | %Inh [9] | %Inh [10] | %Inh [11] | %Inh [12] | %Inh [13] | %Inh [14] | %Inh [15] | %Inh [16] | %Inh [17] | %Inh [18] | %Inh [19] | %Inh [20] |
| --- | --- | --- | --- | --- | --- | --- | --- | --- | --- | --- | --- | --- | --- | --- | --- | --- | --- | --- | --- | --- |
| COc1ccc(NC(=O)c2ccoc2)cc1-c1ccc(C(=O)NCC2CC2)cc1 [GW810437] | 41% | 11% | 17% | 0% | 44% | 24% | 0% | 0% | 10% | 4% | 9% | 0% | 21% | 4% | 0% | 13% | 47% | 0% | 0% | 14% |
| COc1ccc(C2=C(Nc3cccc(O)c3)C(=O)NC2=O)cc1 [SB-390766] | 0% | 35% | 4% | 15% | 12% | 30% | 0% | 10% | 0% | 5% | 0% | 16% | 0% | 26% | 0% | 4% | 13% | 0% | 21% | 0% |
| Cc1cc(-c2ccnc(Nc3cccc(C#N)c3)n2)cc(C)c1O [GSK1440913] | 12% | 16% | 13% | 34% | 28% | 0% | 0% | 0% | 0% | 16% | 55% | 43% | 4% | 60% | 0% | 24% | 18% | 27% | 15% | 0% |
| Cl.Cl.NC(CNC(=O)c1cc(Br)c(-c2ccnc3[nH]ccc23)s1)c1ccccc1 (centres unmarked) [GSK1322949] | 65% | 22% | 34% | 32% | 36% | 67% | 0% | 16% | 46% | 21% | 14% | 0% | 8% | 63% | 76% | 40% | 22% | 74% | 56% | 0% |
| Nc1ncc(-c2cn[nH]c2)c2scc(-c3ccc4c(c3)CCN4C(=O)Cc3ccccc3)c12 [GSK2593067] | 17% | 0% | 13% | 0% | 0% | 51% | 0% | 0% | 0% | 3% | 0% | 29% | 96% | 100% | 65% | 0% | 0% | 0% | 0% | 0% |
| O=C(Nc1n[nH]c2nc(-c3ccccc3O)ccc12)C1CC1 [SB-711880] | 0% | 10% | 0% | 0% | 0% | 0% | 33% | 8% | 26% | 11% | 5% | 15% | 0% | 0% | 0% | 5% | 0% | 17% | 100% | 14% |
| CCOc1nccc(-c2c(-c3ccc(F)cc3)ncn2C2CCNCC2)n1 [SB-249175] | 44% | 45% | 47% | 6% | 29% | 0% | 32% | 3% | 6% | 26% | 5% | 17% | 13% | 8% | 6% | 0% | 20% | 0% | 0% | 23% |
| CN(c1ccc(NC(=O)Nc2cccc(Cl)c2)cc1)c1ccnc(N)n1.Cl [GW830707] | 0% | 4% | 0% | 5% | 34% | 6% | 1% | 7% | 0% | 0% | 0% | 10% | 97.5% | 100% | 20% | 1% | 15% | 23% | 0% | 0% |
| Cc1cc(-c2c(-c3ccc(F)cc3)ncn2CCCN2CCOCC2)nc(N)n1 [SB-222517] | 0% | 17% | 0% | 0% | 66% | 0% | 1% | 1% | 0% | 0% | 0% | 0% | 0% | 16% | 0% | 0% | 0% | 12% | 0% | 28% |
| Cc1ccc(C)c(NC(=O)Nc2ccc(C)c(-c3ccc(C(=O)Nc4ccncc4)cc3)c2)c1 [GSK1398473] | 1% | 50% | 2% | 21% | 15% | 15% | 0% | 0% | 0% | 13% | 0% | 23% | 80% | 100% | 2% | 12% | 14% | 0% | 0% | 0% |
| COc1cccc2c(-c3ccncc3)c(-c3ccc(F)cc3)nn12 [GW468513] | 14% | 86% | 7% | 0% | 10% | 61% | 0% | 0% | 0% | 0% | 11% | 0% | 0% | 21% | 10% | 5% | 0% | 18% | 0% | 0% |
| CC(C)c1nc(-c2cccc(NS(=O)(=O)c3c(F)cccc3F)c2)c(-c2ccnc(Nc3ccc(N4CCOCC4)nc3)n2)s1.Cl [GSK1723980] | 0% | 97% | 4% | 19% | 16% | 73% | 0% | 0% | 0% | 99.9% | 100% | 100% | 88% | 100% | 0% | 69% | 82% | 0% | 0% | 7% |
| CN(C)c1ncnc2nc[nH]c12 [SKF-31736] | 4% | 0% | 0% | 8% | 43% | 12% | 6% | 0% | 15% | 17% | 0% | 0% | 0% | 0% | 0% | 0% | 5% | 0% | 0% | 11% |
| CN(C)CCNS(=O)(=O)c1ccc(-c2ccnc3[nH]ccc23)cc1 [GSK977620] | 13% | 20% | 30% | 34% | 32% | 71% | 56% | 64% | 58% | 7% | 0% | 0% | 0% | 54% | 0% | 6% | 0% | 25% | 7% | 0% |
| COc1cc(Nc2nccc(N3CCC(NC(=O)Nc4ccc5c(c4)OCO5)C3)n2)cc(OC)c1OC (centres unmarked) [GSK1379766] | 4% | 0% | 0% | 0% | 0% | 0% | 0% | 0% | 4% | 16% | 38% | 31% | 11% | 60% | 0% | 8% | 0% | 0% | 0% | 8% |
| COc1cc(Nc2nccc(N3CCC(NS(=O)(=O)c4ccc(NC(C)=O)cc4)CC3)n2)cc(OC)c1OC [GSK1379825] | 16% | 27% | 19% | 0% | 19% | 13% | 0% | 5% | 1% | 14% | 0% | 25% | 6% | 90% | 21% | 0% | 5% | 0% | 0% | 0% |
| COc1cccc(NC(=O)NCCNc2ccnc(Nc3ccc(F)cc3)n2)c1 [GSK1379879] | 17% | 8% | 17% | 16% | 8% | 0% | 0% | 0% | 0% | 0% | 0% | 0% | 0% | 53% | 0% | 6% | 18% | 0% | 0% | 0% |
| Cl.O=C(Nc1ccc(Oc2ccc3[nH]c(NC(=O)c4ccco4)nc3c2)cc1)Nc1cc(C(F)(F)F)ccc1F [GW683134] | 4% | 6% | 8% | 0% | 0% | 59% | 0% | 0% | 0% | 7% | 0% | 8% | 92.6% | 100% | 14% | 27% | 14% | 0% | 0% | 100% |
| Cl.Cl.NCC(NC(=O)c1cc(-c2cccnc2)c(-c2ccnc3[nH]ccc23)s1)c1ccccc1 (centres unmarked) [GSK1323434] | 36% | 19% | 17% | 4% | 6% | 39% | 0% | 28% | 65% | 0% | 14% | 0% | 0% | 28% | 26% | 29% | 28% | 7% | 2% | 0% |
